# Reference: PubChem BioAssay (Tox21)
# Values joined by “and” are separate entries in the source; they are usually repeats but may differ in a detail not shown here. Equal values may be shown once. Records with an inconclusive call do not appear. Entries that show only a call come without a potency. Values without a mark were called inactive. Active and inactive are the calls of the source. The call rests on the fitted dose curve; in most records, active means well fitted cell-killing curve with a large enough effect in the repeat runs; inconclusive means weak or mixed curves, or effect the other way; inactive means no such curve, though single readings can be large or run the other way.
# Assay: qHTS assay for identifying genotoxic compounds that show differential cytotoxicity against isogenic chicken DT40 cell lines with known DNA damage response pathways - Rev3 mutant cell line (AID 743014); further: nearly all actives have a fitted effect of over 55% in size
# Details: chicken DT40 Rev3-/- viability, CellTiter-Glo, 40 h; series mostly up to 68.4 µM
# Excerpt: National Center for Advancing Translational Sciences [NCATS]
# NIH Chemical Genomics Center [NCGC]
# U.S. Environmental Protection Agency [EPA]
# National Institutes of Environmental Health Sciences [NIEHS]
# National Toxicology Program [NTP]
# U.S. Food and Drug Administration [FDA]
# DNA repair pathways play a critical role in cellular homeostasis by repairing DNA damage induced by endogenous processes and xenobiotics. Isogenic chicken DT40 cell lines deficient in different DNA repair pathways can be used to identify genotoxic compounds and aid in characterizing the nature of the DNA damage induced. Two DNA repair-deficient cell lines with disrupted genes, Rad54/Ku70 or Rev3, were used to screen the Tox21 10K compound library. Possible genotoxicity was based on the presence of a significant increase in cytotoxicity in one or more of the DNA repair-deficient cell lines compared to that observed in the parental DNA repair-proficient cell line. CellTiter Glo viability assay (Promega, Madison, WI) was used to measure cell viability in these cells after compound treatment. This assay includes the data from the Rev3 mutant cell line.
# Tox21 Assay Protocol Summary:
# 300 DT40 mutant cells in 5 uL/well were dispensed into white, solid-bottom 1536-well plates using a Multidrop Combi (ThermoFisher Scientific, Waltham, MA) dispenser. After the assay plates were incubated at 37 C/5% CO2 for approximately 0.5 hour, 23 nL of compounds dissolved in DMSO, positive controls or DMSO only was transferred into the assay plate by a pintool work station (Kalypsys, San Diego, CA). The assay plates were incubated at 37 C/5% CO2 for 40 hours. After 5 uL per well of CellTiter-Glo reagent was added into each well of the assay plates, the plates were incubated for 30 min at room temperature and the luminescence intensity of the plates was measured using a ViewLux (PerkinElmer, Shelton, CT) plate reader.
# Potency means the concentration at half of the fitted maximal effect.
Compound,Potency,"activity, negative = cytotoxicity"
CCc1cccc(C)c1N(C(=O)CCl)[C@@H](C)COC,19.3 µM (active),
CCCCON=O,inactive,
O=C1C(Cl)=C(Cl)C(=O)C(Cl)=C1Cl,8.6 µM (active) and 6.86 µM (active),
O=[N+]([O-])c1cc(C(F)(F)F)c(Cl)c([N+](=O)[O-])c1Nc1ncc(C(F)(F)F)cc1Cl,0.137 µM (active),
Brc1ccc(Oc2ccc(Br)cc2Br)c(Br)c1,inactive,
CCC1COC(Cn2cncn2)(c2ccc(Cl)cc2Cl)O1 (stereo not given),9.69 µM (active),
N#Cc1sc2c(=O)c3ccccc3c(=O)c=2sc1C#N,0.433 µM (active),
O=C(N[C@H]1N=C(c2ccccc2F)c2cccc3c2N(CC3)C1=O)c1cc2ccccc2[nH]1,inactive,
O=[N+]([O-])[O-].[Tl+],1.09 µM (active),
O=NN(CCO)CCO,inactive,
CC(=O)[O-].CC(=O)[O-].CC(=O)[O-].[Cr+3],60.9 µM (active),
CCCCCCCc1ccc(O)cc1,19.3 µM (active),
COc1c2c(cc3c1OCO3)CCN(C)C2,inactive,
O.O.O.O.O.O.O=S(=O)([O-])[O-].[Ni+2],26.1 µM (active),
C=CC(=C)C,21.7 µM (active),
CCC1(CC)C(=O)N=C(O)NC1=O,inactive,
O=[N+]([O-])c1ccc(Cl)c(Cl)c1Cl,inactive,
CCOP(=O)(OCC)Oc1cc(C)nc(C(C)C)n1,inactive,
C#CCO,inactive,
CCOC(=O)CCN(SN(C)C(=O)Oc1cccc2c1OC(C)(C)C2)C(C)C,24.3 µM (active),

Compound,Potency,"activity, negative = cytotoxicity"
CC(C)N(C(=O)CCl)c1ccccc1,2.17 µM (active) and 3.86 µM (active),
O=[N+]([O-])c1ccc(CCl)cc1,inactive,
CC(C)[C@@H](Nc1ccc(C(F)(F)F)cc1Cl)C(=O)OC(C#N)c1cccc(Oc2ccccc2)c1 (stereo not given in full),inactive,
ClC1=C(Cl)[C@]2(Cl)[C@@H]3[C@H]4C[C@H]([C@@H]5O[C@H]45)[C@@H]3[C@@]1(Cl)C2(Cl)Cl,9.68 µM (active),
CCN(CC)CCc1c[nH]c2ccccc12,inactive,
COc1ccc(Cc2nccc3cc(OC)c(OC)cc23)cc1OC,9.02 µM (active),
CCCCCON=O,inactive,
ClCBr,inactive,
CC(=O)[O-].CC(=O)[O-].CC(=O)[O-].[Sb+3],,0.291% [at 8.53 µM]
CC(C)Br,inactive,
Clc1c(Cl)c(Cl)c(Cl)c(Cl)c1Cl,,6.09% [at 8.53 µM]
CCC[CH2][Sn]([CH2]CCC)([CH2]CCC)[O][Sn]([CH2]CCC)([CH2]CCC)[CH2]CCC,0.3 µM (active),
[O]=[Cr][O][Cr]=[O],inactive,
Nc1nc(N)nc(Cl)n1,inactive,
[O-][Cl+3]([O-])([O-])O,inactive,
Nc1ccc(N=Nc2ccccc2)cc1,61.1 µM (active),
N#Cc1c2ccccc2cc2ccccc12,inactive,
O=c1c2ccccc2c(=O)c2c1cc(Cl)c1[nH]c3c([nH]c12)c(Cl)cc1c(=O)c2ccccc2c(=O)c13,inactive,
O=C1C2(Cl)C3(Cl)C4(Cl)C(Cl)(Cl)C5(Cl)C3(Cl)C1(Cl)C5(Cl)C24Cl (stereo not given),13.5 µM (active) and 32.9 µM (active),
CCC(C)Br (stereo not given),inactive,
